Inconclusive results are not listed. The source made the active and inactive calls. The calls were made as follows, unless noted: active = hit-call score of the fitted dose curve at least 0.9, where 1 is the maximum; inconclusive = response in the unintended direction; inactive = score below 0.9.
What was measured:
[1] = ATG_TCF_b_cat_CIS: Attagene CIS-FACTORIAL HepG2 Assay for human T-Cell-Factor with beta-catenin (TCF/b-cat) (AID 2282965; active = hit-call score of the fitted dose curve at least 0.9, where 1 is the maximum; inactive = score below 0.9); settings: HepG2 TCF/beta-catenin cis-reporter transcription, actives raise or lower the signal
Procedure, shortened: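 Measured: reporter mRNA in HepG2 transiently transfected with cis-promoter reporter units, 24 h after chemical addition. Fitting was bidirectional, DMSO as negative control.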

[2] = ATG_TAL_CIS: Attagene CIS-FACTORIAL HepG2 Assay for human TAL Basal Promoter (AID 2282966; active = hit-call score of the fitted dose curve at least 0.9, where 1 is the maximum; inactive = score below 0.9;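 also: background control endpoint measuring basal TAL promoter reporter mRNA not a specific factor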); settings: HepG2 Attagene cis-factorial TAL promoter reporter; actives raise or lower the signal
Procedure, shortened: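 Endogenous transcription-factor activity is sensed in HepG2 cells through transfected cis-promoter reporter constructs. After 24 h dosing, reporter transcripts are quantified by RT-PCR and capillary electrophoresis. Gain or loss of signal is fitted relative to DMSO.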

[3] = ATG_TGFb_CIS: Attagene CIS-FACTORIAL HepG2 Assay for human Transforming Growth Factor (TGF) (AID 2282967; active = hit-call score of the fitted dose curve at least 0.9, where 1 is the maximum; inactive = score below 0.9); settings: HepG2 Attagene CIS TGFb reporter, mRNA transcription; actives raise or lower the signal
Procedure, shortened: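 Endogenous TGFB1-linked transcription factor activity read as reporter mRNA via RT-PCR and capillary electrophoresis, 24 h after dosing transiently transfected HepG2 cells. Gain or loss of signal fitted relative to DMSO.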

[4] = ATG_VDRE_CIS: Attagene CIS-FACTORIAL HepG2 Assay for human Vitamin D Receptor Element (VDRE) (AID 2282968; active = hit-call score of the fitted dose curve at least 0.9, where 1 is the maximum; inactive = score below 0.9); settings: HepG2 VDRE cis-reporter transcription, actives raise or lower the signal
Procedure, shortened: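 Measures endogenous factor activity through cis-element-driven reporter transcripts in transiently transfected HepG2. Cells are treated 24 h; reporter mRNA is quantified by RT-PCR and capillary electrophoresis; fitting is bidirectional.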

[5] = target: Estrogen receptor (Homo sapiens) (UniProt P03372); test: ATG_ERa_TRANS: Attagene TRANS-FACTORIAL HepG2 Assay for human Estrogen Receptor alpha (ERa) (AID 2282970); settings: HepG2 Attagene TRANS ERa GAL4 reporter, mRNA
Procedure, shortened: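 Transfected HepG2 cells carrying GAL4-UAS-driven reporter units were dosed for 24 hours. Total RNA was reverse-transcribed, reporter sequences PCR-amplified, FAM-labelled, HpaI-digested and resolved by capillary electrophoresis. Increases over DMSO control defined activity.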

[6] = target: Steroid hormone receptor ERR1 (Homo sapiens) (UniProt P11474); test: ATG_ERRa_TRANS: Attagene TRANS-FACTORIAL HepG2 Assay for human Estrogen-Related Receptor alpha (ERRa) (AID 2282971); settings: HepG2 Attagene TRANS reporter, ERRa transactivation
Procedure, shortened: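 HepG2 cells were transiently transfected with multiple GAL4-UAS reporter units, then dosed with compound for 24 h. Total RNA was reverse-transcribed, reporter cDNA PCR-amplified and fluorescently labelled, and fragments resolved by capillary electrophoresis; induction was compared with DMSO.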

[7] = target: X-box-binding protein 1 (Homo sapiens) (UniProt P17861); test: ATG_Xbp1_CIS: Attagene CIS-FACTORIAL HepG2 Assay for human X-box Binding Protein 1 (XBP1) (AID 2282972; active = hit-call score of the fitted dose curve at least 0.9, where 1 is the maximum; inactive = score below 0.9); settings: HepG2 XBP1 cis-element reporter, Attagene multiplex; actives raise or lower the signal
Procedure, shortened: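 Changes in reporter transcript abundance, read by RT-PCR and capillary electrophoresis, reflect endogenous transcription factor activity. Transfected HepG2 cells received compound for 24 hours; DMSO defined baseline for bidirectional analysis.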

[8] = ATG_M_19_TRANS: Attagene TRANS-FACTORIAL HepG2 Assay for M19 Transcription Factor (Internal Marker) (AID 2282974); settings: HepG2 Attagene TRANS-FACTORIAL M19 internal marker reporter
Procedure, shortened: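 After transfection of HepG2 with GAL4-UAS-driven reporter constructs, cells are dosed for 24 h. Total RNA is reverse-transcribed, reporter sequences PCR-amplified and labelled, then HpaI-digested and sized by capillary electrophoresis.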

[9] = ATG_GAL4_TRANS: Attagene TRANS-FACTORIAL HepG2 Assay for GAL4 (Internal Marker) (AID 2282976); settings: HepG2 Attagene TRANS GAL4 internal marker reporter
Procedure, shortened: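 Fluorescence from capillary electrophoresis of labelled RT-PCR products quantifies reporter mRNA induction after 24 h dosing of HepG2 cells carrying transfected GAL4-UAS reporter transcription units. Vehicle DMSO serves as baseline.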

[10] = target: Estrogen-related receptor gamma (Homo sapiens) (UniProt P62508); test: ATG_ERRg_TRANS: Attagene TRANS-FACTORIAL HepG2 Assay for human Estrogen-Related Receptor gamma (ERRg) (AID 2282977); settings: HepG2 Attagene TRANS reporter, ERRg transactivation;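 also: hits increase reporter signal over DMSO so potencies reflect activators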
Procedure, shortened: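 Exogenous NR-Gal4 chimera activity was assessed in HepG2 cells bearing transfected GAL4-UAS reporters. After 24 h dosing, total RNA underwent RT-PCR, fluorescent primer extension and HpaI digestion before capillary electrophoresis, with gain of signal scored against DMSO.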

[11] = target: Glucocorticoid receptor (Homo sapiens) (UniProt P04150); test: ATG_GR_TRANS: Attagene TRANS-FACTORIAL HepG2 Assay for human Glucocorticoid Receptor (GR) (AID 2282978); settings: HepG2 Attagene TRANS GR reporter, mRNA transcription;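 also: activators score as hits since higher reporter transcript over DMSO is fitted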
Procedure, shortened: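 Multiplexed TRANS reporter system, HepG2; 24 h exposure; RNA → oligo(dT) RT → reporter-specific PCR → 6-FAM primer extension → HpaI cut → CE fluorescence. Gain-of-signal vs DMSO.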

[12] = target: Oxysterols receptor LXR-alpha (Homo sapiens) (UniProt Q13133); test: ATG_LXRa_TRANS: Attagene TRANS-FACTORIAL HepG2 Assay for human Liver X Receptor alpha (LXRa) (AID 2282980); settings: HepG2 Attagene TRANS reporter, LXRa transactivation
Procedure, shortened: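 Transient HepG2 transfectants, 24 h dosing, RT-PCR/CE mRNA reporter quantitation; gain-of-signal vs DMSO.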

[13] = target: Oxysterols receptor LXR-beta (Homo sapiens) (UniProt P55055); test: ATG_LXRb_TRANS: Attagene TRANS-FACTORIAL HepG2 Assay for human Liver X Receptor beta (LXRb) (AID 2282981); settings: HepG2 Attagene TRANS GAL4-LXRb reporter, mRNA
Procedure, shortened: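 After 24 h of chemical treatment, transfected HepG2 cells yield total RNA; reporter cDNA is PCR-amplified, FAM-labelled, HpaI-cut and run on capillary electrophoresis. Signal reflects chimeric LXRb-Gal4 activity on GAL4-UAS reporters.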

[14] = target: Hepatocyte nuclear factor 4-alpha (Homo sapiens) (UniProt P41235); test: ATG_HNF4a_TRANS: Attagene TRANS-FACTORIAL HepG2 Assay for human Hepatocyte Nuclear Factor 4 alpha (HNF4a) (AID 2282982); settings: HepG2 HNF4a transactivation reporter, mRNA readout
Procedure, shortened: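 Multiplexed reporter assay: transfected HepG2, 24 h exposure, total RNA → oligo(dT) RT → PCR → 6-FAM extension → HpaI digest → CE fluorescence. DMSO = negative control.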

[15] = ATG_M_06_TRANS: Attagene TRANS-FACTORIAL HepG2 Assay for M06 Transcription Factor (Internal Marker) (AID 2282983); settings: HepG2 Attagene TRANS M06 internal marker reporter;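 also: reporter transcript level by RT-PCR then capillary electrophoresis fluorescence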
Procedure, shortened: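 Human liver HepG2 cells bearing transiently transfected chimeric NR-GAL4 reporter units were treated with chemicals for 24 h. Total RNA was reverse-transcribed, reporter sequences amplified and labelled, then quantified by capillary electrophoresis. Activity was fitted upward relative to DMSO.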

[16] = ATG_M_32_TRANS: Attagene TRANS-FACTORIAL HepG2 Assay for M32 Transcription Factor (Internal Marker) (AID 2282984); settings: HepG2 Attagene TRANS M32 internal marker reporter;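 also: transcript level of a background control reporter unit measured by RT-PCR and capillary electrophoresis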
Procedure, shortened: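 Cell-based TRANS-format assay in HepG2: exogenous chimeric GAL4 reporter units transiently expressed, compounds applied 24 h. Reporter mRNA detected by RT-PCR plus capillary electrophoresis; this readout is an internal background marker.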

[17] = target: Nuclear receptor subfamily 4 group A member 2 (Homo sapiens) (UniProt P43354); test: ATG_NURR1_TRANS: Attagene TRANS-FACTORIAL HepG2 Assay for human Nuclear Receptor Related Protein 1 (NURR1) (AID 2282985); settings: HepG2 Attagene TRANS reporter, mRNA readout
Procedure, shortened: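 Measures transcriptional activation by an exogenous NR-Gal4 chimera in transfected HepG2 liver cells. After 24 h, reporter RNA is reverse-transcribed, amplified and resolved by capillary electrophoresis; DMSO defines baseline.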

[18] = target: Transcriptional activator Myb (Homo sapiens) (UniProt P10242); test: ATG_Myb_CIS: Attagene CIS-FACTORIAL HepG2 Assay for human Myeloblastosis (Myb) Proto-Oncogene Transcription Factor (AID 2282986; active = hit-call score of the fitted dose curve at least 0.9, where 1 is the maximum; inactive = score below 0.9); settings: HepG2 Attagene CIS-FACTORIAL Myb reporter transcription; actives raise or lower the signal
Procedure, shortened: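 Endogenous transcription factor activity at a Myb-responsive cis element is reported in human liver HepG2 cells after 24 h chemical treatment. Reporter mRNA is detected by RT-PCR and capillary electrophoresis fluorescence, with DMSO as baseline.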

[19] = target: Bile acid receptor (Homo sapiens) (UniProt Q96RI1); test: ATG_FXR_TRANS: Attagene TRANS-FACTORIAL HepG2 Assay for Farnesoid X Receptor (FXR) (AID 2282979); settings: HepG2 Attagene TRANS FXR-GAL4 reporter transcription;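 also: hits raise reporter mRNA above DMSO so AC50 marks FXR activation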
Procedure, shortened: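 Chimeric FXR-GAL4 activity in transiently transfected human HepG2 liver cells is scored as induction of reporter mRNA after 24 h of dosing. Detection uses RT-PCR with fluorescent labelling and capillary electrophoresis, with DMSO serving as baseline.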

[20] = target: Nuclear receptor subfamily 1 group I member 3 (Homo sapiens) (UniProt Q14994); test: ATG_CAR_TRANS: Attagene TRANS-FACTORIAL HepG2 Assay for human Constitutive Androstane Receptor (CAR) (AID 2282969); settings: HepG2 Attagene TRANS-FACTORIAL CAR reporter;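 also: activators raise reporter mRNA above DMSO so AC50 marks induction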
Procedure, shortened: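 Signal is reporter mRNA induction relative to DMSO, measured 24 h after dosing by RT-PCR with fluorescent primer extension and capillary electrophoresis. Human HepG2 liver cells carried transiently transfected chimeric NR-Gal4/GAL4-UAS reporter constructs.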

Measured: AC50

Sequence of Glucocorticoid receptor (Homo sapiens) (P04150 whole entry, looked up): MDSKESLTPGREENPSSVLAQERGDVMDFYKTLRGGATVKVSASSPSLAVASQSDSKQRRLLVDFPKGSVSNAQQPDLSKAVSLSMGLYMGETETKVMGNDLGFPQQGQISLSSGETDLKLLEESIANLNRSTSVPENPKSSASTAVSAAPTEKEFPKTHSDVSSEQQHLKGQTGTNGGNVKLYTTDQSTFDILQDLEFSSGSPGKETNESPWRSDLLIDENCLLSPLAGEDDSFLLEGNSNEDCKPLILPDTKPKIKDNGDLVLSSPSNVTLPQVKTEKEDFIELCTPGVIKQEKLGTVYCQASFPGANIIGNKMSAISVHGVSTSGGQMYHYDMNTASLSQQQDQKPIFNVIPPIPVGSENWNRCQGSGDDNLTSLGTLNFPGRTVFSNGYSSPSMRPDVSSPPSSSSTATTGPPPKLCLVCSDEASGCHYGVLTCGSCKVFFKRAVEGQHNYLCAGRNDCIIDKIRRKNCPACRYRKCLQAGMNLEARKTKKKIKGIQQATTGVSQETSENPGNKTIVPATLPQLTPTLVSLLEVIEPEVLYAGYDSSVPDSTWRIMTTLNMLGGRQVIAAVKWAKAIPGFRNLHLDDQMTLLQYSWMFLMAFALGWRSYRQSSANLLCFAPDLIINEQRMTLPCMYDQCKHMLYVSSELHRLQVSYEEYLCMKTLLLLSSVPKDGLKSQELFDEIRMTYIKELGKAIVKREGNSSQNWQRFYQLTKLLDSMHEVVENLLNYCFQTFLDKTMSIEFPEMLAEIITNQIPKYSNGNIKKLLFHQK
Sequence of Oxysterols receptor LXR-beta (Homo sapiens) (P55055 whole entry, looked up, the tested form may be a part): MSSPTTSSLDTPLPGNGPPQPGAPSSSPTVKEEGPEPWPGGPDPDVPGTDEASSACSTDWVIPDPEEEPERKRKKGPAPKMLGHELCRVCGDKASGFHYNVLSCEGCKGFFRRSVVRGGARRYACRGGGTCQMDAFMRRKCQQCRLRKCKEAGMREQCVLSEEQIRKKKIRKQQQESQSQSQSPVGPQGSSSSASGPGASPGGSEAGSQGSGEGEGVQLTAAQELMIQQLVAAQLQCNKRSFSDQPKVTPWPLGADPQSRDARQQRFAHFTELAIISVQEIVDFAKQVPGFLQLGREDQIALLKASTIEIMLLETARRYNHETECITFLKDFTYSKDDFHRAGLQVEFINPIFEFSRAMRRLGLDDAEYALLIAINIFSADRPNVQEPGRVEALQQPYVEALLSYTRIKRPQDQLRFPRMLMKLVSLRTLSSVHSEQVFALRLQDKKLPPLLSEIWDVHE
Sequence of Transcriptional activator Myb (Homo sapiens) (P10242 whole entry, looked up): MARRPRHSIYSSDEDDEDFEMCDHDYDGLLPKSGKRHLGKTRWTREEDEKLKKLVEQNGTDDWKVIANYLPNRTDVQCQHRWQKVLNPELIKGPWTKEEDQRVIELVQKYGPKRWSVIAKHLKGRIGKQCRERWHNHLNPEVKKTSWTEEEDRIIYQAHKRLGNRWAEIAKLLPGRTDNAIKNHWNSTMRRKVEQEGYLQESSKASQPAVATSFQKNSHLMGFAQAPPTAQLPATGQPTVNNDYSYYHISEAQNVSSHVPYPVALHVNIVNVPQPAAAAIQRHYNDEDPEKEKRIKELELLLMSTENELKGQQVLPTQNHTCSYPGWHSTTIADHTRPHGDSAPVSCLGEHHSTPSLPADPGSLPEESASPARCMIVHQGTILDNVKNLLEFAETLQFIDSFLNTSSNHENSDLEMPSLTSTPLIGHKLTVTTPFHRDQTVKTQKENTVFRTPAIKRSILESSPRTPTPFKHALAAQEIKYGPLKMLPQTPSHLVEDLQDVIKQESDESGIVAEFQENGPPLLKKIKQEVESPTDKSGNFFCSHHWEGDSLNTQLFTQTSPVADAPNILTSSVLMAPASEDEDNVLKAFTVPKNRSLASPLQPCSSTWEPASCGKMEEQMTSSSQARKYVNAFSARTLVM
Sequence of Nuclear receptor subfamily 4 group A member 2 (Homo sapiens) (P43354 whole entry, looked up, the tested form may be a part): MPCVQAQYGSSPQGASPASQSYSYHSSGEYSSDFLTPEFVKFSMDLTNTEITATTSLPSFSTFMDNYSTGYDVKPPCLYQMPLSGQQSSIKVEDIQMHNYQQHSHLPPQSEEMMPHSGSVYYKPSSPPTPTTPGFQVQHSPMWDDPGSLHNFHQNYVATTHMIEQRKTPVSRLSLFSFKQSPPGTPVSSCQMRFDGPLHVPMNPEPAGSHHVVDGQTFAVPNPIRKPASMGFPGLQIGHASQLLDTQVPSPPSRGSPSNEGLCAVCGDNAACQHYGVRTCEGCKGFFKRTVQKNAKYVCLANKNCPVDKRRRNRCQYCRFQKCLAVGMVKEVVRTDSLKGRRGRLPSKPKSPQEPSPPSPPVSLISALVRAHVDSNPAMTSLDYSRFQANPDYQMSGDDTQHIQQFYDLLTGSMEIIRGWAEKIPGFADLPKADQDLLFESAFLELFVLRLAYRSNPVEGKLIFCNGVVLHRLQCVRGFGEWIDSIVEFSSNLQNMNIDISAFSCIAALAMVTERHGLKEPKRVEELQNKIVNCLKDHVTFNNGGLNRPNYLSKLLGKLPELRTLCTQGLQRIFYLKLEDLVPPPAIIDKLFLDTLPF
Sequence of Oxysterols receptor LXR-alpha (Homo sapiens) (Q13133 whole entry, looked up): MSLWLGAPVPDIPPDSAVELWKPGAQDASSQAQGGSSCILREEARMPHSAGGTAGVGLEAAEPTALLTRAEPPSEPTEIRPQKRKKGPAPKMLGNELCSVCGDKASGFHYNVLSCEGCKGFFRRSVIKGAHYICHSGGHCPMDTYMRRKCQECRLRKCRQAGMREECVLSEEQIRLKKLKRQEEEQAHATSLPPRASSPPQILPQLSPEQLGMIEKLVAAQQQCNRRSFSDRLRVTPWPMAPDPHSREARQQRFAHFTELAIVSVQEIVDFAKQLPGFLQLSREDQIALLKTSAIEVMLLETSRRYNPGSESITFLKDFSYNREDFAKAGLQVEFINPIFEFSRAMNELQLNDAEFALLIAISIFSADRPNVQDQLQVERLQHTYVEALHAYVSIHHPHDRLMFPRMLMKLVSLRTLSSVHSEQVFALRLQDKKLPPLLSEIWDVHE
Sequence of Bile acid receptor (Homo sapiens) (Q96RI1 whole entry, looked up, the tested form may be a part): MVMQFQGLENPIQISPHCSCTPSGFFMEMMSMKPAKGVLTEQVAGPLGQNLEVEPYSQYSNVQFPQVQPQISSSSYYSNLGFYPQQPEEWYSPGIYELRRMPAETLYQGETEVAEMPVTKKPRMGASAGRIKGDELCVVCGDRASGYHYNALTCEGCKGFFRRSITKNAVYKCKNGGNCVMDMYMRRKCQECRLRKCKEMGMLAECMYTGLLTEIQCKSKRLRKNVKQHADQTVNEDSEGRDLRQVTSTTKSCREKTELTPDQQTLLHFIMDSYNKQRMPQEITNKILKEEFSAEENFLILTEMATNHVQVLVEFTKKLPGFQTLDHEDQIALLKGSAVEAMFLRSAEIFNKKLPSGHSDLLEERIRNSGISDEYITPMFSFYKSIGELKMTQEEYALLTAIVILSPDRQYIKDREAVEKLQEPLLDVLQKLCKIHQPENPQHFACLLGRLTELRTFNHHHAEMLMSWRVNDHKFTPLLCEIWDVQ
Sequence of X-box-binding protein 1 (Homo sapiens) (P17861 whole entry, looked up): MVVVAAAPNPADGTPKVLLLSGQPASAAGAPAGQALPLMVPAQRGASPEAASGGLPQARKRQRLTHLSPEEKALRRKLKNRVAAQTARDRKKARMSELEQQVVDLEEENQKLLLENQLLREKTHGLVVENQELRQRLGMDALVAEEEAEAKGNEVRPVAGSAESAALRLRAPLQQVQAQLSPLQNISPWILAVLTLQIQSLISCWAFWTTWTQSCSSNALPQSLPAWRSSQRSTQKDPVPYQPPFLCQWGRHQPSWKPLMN
Sequence of Steroid hormone receptor ERR1 (Homo sapiens) (P11474 whole entry, looked up, the tested form may be a part): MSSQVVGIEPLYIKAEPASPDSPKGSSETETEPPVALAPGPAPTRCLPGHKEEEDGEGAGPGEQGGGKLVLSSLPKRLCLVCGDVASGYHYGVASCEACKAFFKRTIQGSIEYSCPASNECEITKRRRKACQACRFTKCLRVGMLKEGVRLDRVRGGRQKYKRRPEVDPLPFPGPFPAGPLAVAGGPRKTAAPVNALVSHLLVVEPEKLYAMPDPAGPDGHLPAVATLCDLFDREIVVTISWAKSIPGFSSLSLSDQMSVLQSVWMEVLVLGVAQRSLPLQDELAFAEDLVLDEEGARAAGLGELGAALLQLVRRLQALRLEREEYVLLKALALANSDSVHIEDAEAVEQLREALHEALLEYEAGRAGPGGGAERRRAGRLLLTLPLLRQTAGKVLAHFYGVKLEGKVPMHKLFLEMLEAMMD
Sequence of Estrogen receptor (Homo sapiens) (P03372 whole entry, looked up, the tested form may be a part): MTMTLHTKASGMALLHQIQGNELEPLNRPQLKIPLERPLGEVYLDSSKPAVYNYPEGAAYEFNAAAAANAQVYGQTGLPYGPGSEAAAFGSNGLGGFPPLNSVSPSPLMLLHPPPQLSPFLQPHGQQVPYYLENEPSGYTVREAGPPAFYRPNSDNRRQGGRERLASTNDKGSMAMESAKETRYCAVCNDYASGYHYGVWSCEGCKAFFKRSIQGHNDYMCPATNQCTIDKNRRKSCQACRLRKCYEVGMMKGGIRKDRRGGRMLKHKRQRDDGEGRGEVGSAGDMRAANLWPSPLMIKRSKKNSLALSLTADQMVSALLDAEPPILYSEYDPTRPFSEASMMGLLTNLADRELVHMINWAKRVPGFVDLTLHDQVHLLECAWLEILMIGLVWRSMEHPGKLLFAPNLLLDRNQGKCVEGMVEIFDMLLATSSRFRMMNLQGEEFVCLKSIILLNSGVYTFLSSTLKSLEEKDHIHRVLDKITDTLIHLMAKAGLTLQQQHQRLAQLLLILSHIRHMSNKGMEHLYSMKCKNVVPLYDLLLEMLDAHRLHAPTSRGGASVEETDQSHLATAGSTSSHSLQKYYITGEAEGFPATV

NS(=O)(=O)c1cc2c(cc1Cl)NCNS2(=O)=O
active: [4] 4410 nM
not listed: [19] | [20]
inactive: all other assays above

Nc1ccc(S(=O)(=O)c2ccc(N)cc2)cc1
not listed: [4] | [6] | [9] | [10] | [11] | [20]
inactive: all other assays above

COc1cccc2c1C(=O)c1c(O)c3c(c(O)c1C2=O)C[C@@](O)(C(=O)CO)C[C@@H]3O[C@H]1C[C@H](N)[C@H](O)[C@H](C)O1
inactive: [2] | [3] | [6] | [8] | [10] | [12] | [13] | [18]
active: [1] 1260 nM | [4] 318 nM | [7] 82.1 nM

Cc1ccc(Cl)cc1
not listed: [5] | [6] | [9] | [10] | [11] | [12] | [19] | [20]
inactive: all other assays above

COCCOCCOC
not listed: [6] | [10] | [11] | [14] | [15] | [16] | [17] | [20]
inactive: all other assays above

NCCO
inactive: [1] | [2] | [3] | [5] | [7] | [8] | [9] | [13] | [17] | [18]

Cc1cc(=O)[nH]c(=S)[nH]1
inactive: [1] | [2] | [3] | [4] | [7] | [19] | [14] | [15] | [17] | [18]

Cc1nc(-c2ccc3c(c2)CCN(CCC2CCC(NC(=O)/C=C/c4ccc(F)cc4)CC2)CC3)no1 (stereo not given)
inactive: [1] | [2] | [3] | [4] | [7] | [11] | [19] | [15] | [18]

CCCCCCCCCCCC(=O)OC
not listed: [5] | [6] | [10] | [16] | [20]
inactive: all other assays above

COc1cc(S(=O)(=O)O)c(C)cc1N=Nc1c(O)ccc2cc(S(=O)(=O)O)ccc12
not listed: [5] | [8] | [10] | [12] | [13] | [16]
inactive: all other assays above
